Hits are enriched below; roughly 9.4% of the tested compounds scored in any of these assays.
FLuc modulator – qHTS profiling assay for firefly luciferase inhibitor/activator using purifed enzyme and Km concentrations of substrates (counterscreen for miR-21 project); purified FLuc, Km substrates, luminescence inhibition; actives 6.9% (n = 360,000); Potency, µM (highest dose often 57.5 µM), for the others: at the highest dose activity change, negative = inhibition, most hits filed as inhibitors;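 note: plate controls were vehicle for no effect and reference inhibitor for full effect; nearly all actives have a fitted effect of over 55% in size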
Target sequence (P08659 whole entry, looked up): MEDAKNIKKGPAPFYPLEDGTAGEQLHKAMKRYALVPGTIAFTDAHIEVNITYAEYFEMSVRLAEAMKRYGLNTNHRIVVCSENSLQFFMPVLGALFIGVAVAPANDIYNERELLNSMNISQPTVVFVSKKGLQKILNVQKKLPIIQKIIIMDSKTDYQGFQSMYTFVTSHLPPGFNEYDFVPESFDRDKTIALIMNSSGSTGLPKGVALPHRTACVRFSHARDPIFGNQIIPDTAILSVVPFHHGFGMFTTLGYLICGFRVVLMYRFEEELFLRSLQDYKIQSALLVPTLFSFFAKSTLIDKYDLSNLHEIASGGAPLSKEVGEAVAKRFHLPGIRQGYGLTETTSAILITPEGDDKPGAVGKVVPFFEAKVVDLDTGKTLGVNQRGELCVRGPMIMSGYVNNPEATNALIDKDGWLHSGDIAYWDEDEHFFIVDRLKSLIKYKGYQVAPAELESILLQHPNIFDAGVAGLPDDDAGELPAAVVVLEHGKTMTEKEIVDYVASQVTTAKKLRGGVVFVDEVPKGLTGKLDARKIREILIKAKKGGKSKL
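Purified P. pyralis luciferase, 10 nM final, with Km-level 10 uM D-luciferin and 10 uM ATP in 50 mM Tris acetate pH 7.5, 10 mM Mg acetate, 0.01% Tween-20, 0.05% BSA; 6-point qHTS titration about 60 µM downward; luminescence read.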
ELG1 DNA repair – qHTS screen for small molecules that inhibit ELG1-dependent DNA repair in human embryonic kidney (HEK293T) cells expressing luciferase-tagged ELG1; AID 504467, 2011; actives 2.3% (n = 330,000); HEK293T ELG1-luciferase reporter, luminescence, 16 h; DNA damage induced by 5-fluorouridine; Potency, µM (top dose mostly 46.1 µM), without a hit: top-dose activity change, negative = inhibition, hits mostly inhibitors; note: % is set by controls: 0 for no effect and ±100 for the full control effect; nearly all actives have a fitted effect of over 55% in size
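Reporter activity after DNA damage by 5-fluorouridine is monitored. Compound-treated cells incubate 16 hr at 37 °C, then ONE-Glo is added for 30 min before luminescence reading.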
Rab9 prom act – qHTS Assay for Rab9 Promoter Activators; Huh7 Rab9 promoter-luciferase reporter, luminescence, 24 h; Potency, µM (top dose mostly 9.22 µM), without a hit: at the top dose activation, negative = inhibition, most hits filed as activators; actives 2.8% (n = 320,000); note: % of control where 0% means no effect; nearly all actives have a fitted effect of over 60% in size
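Cell-based reporter: Huh7 stable for Rab9 promoter-driven luciferase, plated in reduced-serum medium with 10% FBS at 1500 cells/well, compound-treated 24 h at 37 °C, luminescence read after 10 min reagent.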
SMN2 splice enh – qHTS Assay for Enhancers of SMN2 Splice Variant Expression | Potency, µM (top dose mostly 46.1 µM), for inactives: at the top dose activity change, positive = activation, hits mostly activators | HEK293 SMN2-luciferase splicing reporter, luminescence, 30-36 h | actives 2.8% (n = 210,000); note: % of control where 0% means no effect; nearly all actives have a fitted effect of over 55% in size
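HEK293 cells carry an SMN2 […]–luciferase reporter in which exon 7 inclusion puts luciferase in frame. Cells were plated 10-12 h before compound addition, then incubated 30-36 h at 37C. ONE-Glo luminescence was read; sodium butyrate at 4.5 mM final served as control.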
ELG1 genotox – qHTS screen for small molecules that induce genotoxicity in human embryonic kidney (HEK293T) cells expressing luciferase-tagged ELG1; actives 1.3% (n = 330,000); HEK293T ELG1-luciferase reporter, luminescence, 16 h; AID 504466, 2011; Potency, µM (titrated, usually from 46 µM), for the others: at the highest dose activity change, positive = activation, usual class: activators; note: % of control where 0% means no effect; nearly all actives have a fitted effect of over 60% in size
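Genotoxicity was scored as increased ELG1-luciferase reporter signal, measured by ONE-Glo luminescence (30 min, room temperature). Compound or vehicle exposure of the HEK293T reporter cells lasted 16 hr at 37°C.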
NPC1 prom act – qHTS Assay for NPC1 Promoter Activators | Huh7 NPC1 promoter luciferase reporter, 24 h | Potency, µM (titrated, usually from 9.22 µM), for inactives: at the highest dose activation, actives largely listed as activators | actives 2.4% (n = 320,000) | AID 485313, 2010; note: % of control where 0% means no effect; nearly all actives have a fitted effect of over 60% in size
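Compounds in DMSO were transferred onto Huh7 NPC1-luciferase reporter cells pre-incubated 2 h; after 24 h at 37 °C, Amplite reagent was dispensed and luminescence recorded 10 min later.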
An asterisk follows results filed as active; [ ] = remark or other dose. Calls come from the whole dose curve; as a rule, active = well fitted curve in the direction sought with a large enough effect; inconclusive = small, poorly fitted or top-dose-only effect, or another doubt; inactive = no such curve, though single readings can be large; an effect the other way counts as inactive or inconclusive. Potency is the fitted concentration of half-maximal effect.

How did [O-]/[N+](=C/c1ccc(F)cc1)c1ccccc1 do in these assays?
FLuc modulator: inconclusive; ELG1 DNA repair: -2.6%; Rab9 prom act: 20.6%; SMN2 splice enh: -8.7%; ELG1 genotox: 3.8%; NPC1 prom act: 21.1%

How did CCN(CC)c1ccc(C=Nc2cccnc2Cl)c(O)c1 do in these assays?
FLuc modulator: 2.39µM*; ELG1 DNA repair: 0.4%; Rab9 prom act: -5.3%[1.84 µM]; ELG1 genotox: -1.0%; NPC1 prom act: -6.4%

Results for COc1cccc(NC(=O)c2ccccc2-c2nc(-c3ccc(Cl)cc3)no2)c1 ?
FLuc modulator: 13.5µM*; ELG1 DNA repair: inconclusive; Rab9 prom act: 9.5%; SMN2 splice enh: -1.5%; ELG1 genotox: -3.2%; NPC1 prom act: 9.4%

Results for O=c1c2c(nc3cc(-c4cccc(F)c4)[nH]n13)CCC2 ?
FLuc modulator: 6.01µM*; ELG1 DNA repair: inconclusive; Rab9 prom act: 1.12µM*; SMN2 splice enh: 8.91µM*; ELG1 genotox: inconclusive; NPC1 prom act: 1.58µM*

How did COc1ccc(N2CCN(C(=O)c3cccn3-c3nnc(N4CCCC4)s3)CC2)cc1 do in these assays?
FLuc modulator: -10.6%

Results for Cc1ccc(NC(=O)Cn2nnc3ccccc32)cc1 ?
FLuc modulator: 16.9µM*; ELG1 DNA repair: inconclusive; Rab9 prom act: 3.55µM*; ELG1 genotox: inconclusive; NPC1 prom act: inconclusive

How did COc1c(C)cccc1C(=O)Nc1ccc(N2CCN(S(C)(=O)=O)CC2)cc1 do in these assays?
FLuc modulator: 15.1µM*; ELG1 DNA repair: inconclusive; Rab9 prom act: 3.16µM*; SMN2 splice enh: inconclusive; ELG1 genotox: inconclusive; NPC1 prom act: 3.98µM*

Results for CCOC(=O)c1cnc2c(ccc3ccccc32)c1Nc1cccc(C(F)(F)F)c1 ?
FLuc modulator: -6.9%; SMN2 splice enh: 0.2%

What do the screens show for `COc1cc(/C=N/Nc2ccccc2)ccc1OC(=O)c1cccs1`?
FLuc modulator: 21.3µM*; ELG1 DNA repair: inconclusive; Rab9 prom act: 14.9%; SMN2 splice enh: inconclusive; ELG1 genotox: inconclusive; NPC1 prom act: 5.1%

Results for CCc1ccc(-c2cc(C(=O)N/N=C/c3c[nH]c4ccccc34)[nH]n2)cc1 ?
FLuc modulator: 4.26µM*; ELG1 DNA repair: inconclusive; Rab9 prom act: -0.7%; SMN2 splice enh: 26.8%; ELG1 genotox: -6.9%; NPC1 prom act: -10.3%

What do the screens show for `Cc1[nH]n(-c2ccc(Br)cc2)c(=O)c1/C=N/NC(=O)c1ccccc1`?
FLuc modulator: 2.13µM*; ELG1 DNA repair: inconclusive; Rab9 prom act: -36.4%; ELG1 genotox: inconclusive; NPC1 prom act: -21.8%

What do the screens show for `O=C(OCC(=O)c1ccc(Cl)s1)c1ccc(CO)cc1`?
FLuc modulator: 21.3µM*; ELG1 DNA repair: 19.1%; Rab9 prom act: 0.0%; ELG1 genotox: -1.0%; NPC1 prom act: 0.2%

How did COc1cc(NC(=O)CSc2nc(C)c(C(=O)Nc3ccccc3)c(-c3ccc(OC)c(OC)c3)c2C#N)c(OC)cc1Cl do in these assays?
FLuc modulator: 1.2%; SMN2 splice enh: 0.6%

What do the screens show for `COC(=O)c1c(NC(=O)C2CC2)sc(C(=O)Nc2ccccc2)c1C`?
FLuc modulator: inconclusive; ELG1 DNA repair: inconclusive; Rab9 prom act: inconclusive; SMN2 splice enh: 1.12µM*; ELG1 genotox: 10.8%; NPC1 prom act: inconclusive

Results for CCCC1CCC(C2=N/C(=C\c3ccc(OC)c(OC)c3)C(=O)O2)CC1 (stereo not drawn) ?
FLuc modulator: -3.2%; ELG1 DNA repair: 15.6%; Rab9 prom act: -9.1%; SMN2 splice enh: 9.9%; ELG1 genotox: 3.0%; NPC1 prom act: 2.1%

How did Cc1cccc(-c2nnc(-c3cccc(NC(=O)Cc4cccs4)c3)o2)c1 do in these assays?
FLuc modulator: 12µM*; ELG1 DNA repair: inconclusive; Rab9 prom act: -2.2%; SMN2 splice enh: 27.3%; ELG1 genotox: 0.4%; NPC1 prom act: 2.3%

What do the screens show for `CCOC(=O)C1CCCN(C(=O)Cn2ncn3c(cc4sc(CC)cc43)c2=O)C1` (stereo not drawn)?
FLuc modulator: -1.6%; SMN2 splice enh: -13.5%

What do the screens show for `Cc1cccc(C)c1NC(=O)CN(C)S(=O)(=O)c1ccc2c(c1)n(C)c(=O)c(=O)n2C`?
FLuc modulator: 0.3%; SMN2 splice enh: 1.6%

What do the screens show for `CCn1nc(C)c(/C=N/NC(=O)c2c[nH]c3ccccc23)c1C`?
FLuc modulator: inconclusive; ELG1 DNA repair: inconclusive; Rab9 prom act: 3.55µM*; SMN2 splice enh: 17.8µM*; ELG1 genotox: inconclusive; NPC1 prom act: inconclusive

How did COC(=O)c1cccc(NC(=O)Nc2ccc(Cl)cc2)c1 do in these assays?
FLuc modulator: 2.69µM*; ELG1 DNA repair: inconclusive; Rab9 prom act: 3.16µM*; ELG1 genotox: -1.4%; NPC1 prom act: 2.24µM*

Results for COc1ccccc1NC(=O)Cn1c(=O)n(Cc2cccs2)c(=O)c2cccnc21 ?
FLuc modulator: 1.8%; SMN2 splice enh: 3.1%

What do the screens show for `CN(C)S(=O)(=O)c1cccc(NC(=O)c2n[nH]c(=O)c3ccccc23)c1`?
FLuc modulator: -12.2%; ELG1 DNA repair: inconclusive; Rab9 prom act: -3.8%; SMN2 splice enh: -2.4%; ELG1 genotox: -5.4%; NPC1 prom act: -1.3%

Results for O=C(Nc1ccccc1)C(Cc1ccccc1)N1Cc2ccccc2C1=O (stereo not drawn) ?
FLuc modulator: -1.8%

What do the screens show for `c1ccc(Cc2cc(-c3ccccc3)on2)cc1`?
FLuc modulator: 12µM*; ELG1 DNA repair: inconclusive; Rab9 prom act: inconclusive; SMN2 splice enh: inconclusive; ELG1 genotox: inconclusive; NPC1 prom act: 27.5%

What do the screens show for `N#Cc1ccc(-c2ccccc2)nc1SCC(=O)c1cccc(Cl)c1`?
FLuc modulator: 3.0%; ELG1 DNA repair: 18.4%; Rab9 prom act: 1.9%; SMN2 splice enh: -3.5%; ELG1 genotox: 2.7%; NPC1 prom act: -1.5%

Results for COC(=O)c1ccc(-c2nc3cc(N)ccc3o2)cc1 ?
FLuc modulator: 1.2µM*; ELG1 DNA repair: inconclusive; Rab9 prom act: inconclusive; SMN2 splice enh: inconclusive; ELG1 genotox: inconclusive; NPC1 prom act: 21.6%

Screening results from PubChem BioAssay.
